# “And” between values parts separate entries of the source, which are not always exact repeats. Identical values can stand only once.
# Experiments:
# Assay in all cases: growth inhibition (% activity, log2 RLU normalised to DMSO / staurosporine); higher = more growth inhibition
# Conditions in all cases: 33 µM
# [1] = tested on: DIPGX29 (H3.3 K27M diffuse intrinsic pontine glioma line)
# Outline: (§1)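 For each approved drug, the growth-inhibition value is the replicate median of per-plate normalised CellTiter-Glo data. Luminescence was log2-transformed and expressed as % activity between solvent and positive control wells. Drugs were applied in triplicate at a single final concentration of about 33 μM for 7 days at 37 °C, 5% CO2 to pHGG cell lines and H9-derived neural stem cells.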
# [2] = tested on: DIPGX37 (H3.3 K27M diffuse intrinsic pontine glioma line)
# Outline: as §1
# [3] = tested on: DIPGX7 (H3.3 K27M diffuse intrinsic pontine glioma line)
# Outline: as §1
# [4] = tested on: DIPGX9 (diffuse intrinsic pontine glioma line)
# Outline: as §1
# [5] = tested on: HGGX39 (paediatric high-grade glioma line)
# Outline: as §1
# [6] = tested on: HGGX6 (H3.3 G34R paediatric high-grade glioma line)
# Outline: as §1
# [7] = tested on: HNSC
# Outline: as §1
# [8] = tested on: SUDIPGIV (diffuse intrinsic pontine glioma line)
# Outline: as §1
# [9] = tested on: SUDIPGVI (diffuse intrinsic pontine glioma line)
# Outline: as §1
# [10] = tested on: SUDIPGXIII (diffuse intrinsic pontine glioma line)
# Outline: as §1
SMILES,growth inhibition [1],growth inhibition [2],growth inhibition [3],growth inhibition [4],growth inhibition [5],growth inhibition [6],growth inhibition [7],growth inhibition [8],growth inhibition [9],growth inhibition [10]
CCC1(c2cccc(O)c2)CCCCN(C)C1 (stereo not drawn),0.813%,0.766%,-0.204%,0.246%,-0.148%,-2.47%,18.5%,-0.915%,-3.26%,-1.39%
CN1C(=O)CCS(=O)(=O)C1c1ccc(Cl)cc1 (stereo not drawn),0.502%,0.814%,0.531%,1.13%,2.2%,1.29%,2.59%,0.226%,-0.17%,-0.0547%
C=C1C[C@@H]2[C@H](CC[C@]3(C)C(=O)CC[C@@H]23)[C@@]2(C)C=CC(=O)C=C12,2.35%,1.24%,3.42%,2.01%,0.458%,-1.58%,-0.552%,-2.53%,-2.19%,0.875%
Cc1c(N)nc(C(CC(N)=O)NCC(N)C(N)=O)nc1C(=O)NC(C(=O)NC(C)C(O)C(C)C(=O)NC(C(=O)NCCc1nc(-c2nc(C(=O)NCCC[S+](C)C)cs2)cs1)C(C)O)C(O[C@@H]1O[C@@H](CO)[C@@H](O)[C@H](O)[C@@H]1O[C@H]1O[C@H](CO)[C@@H](O)[C@H](OC(N)=O)[C@@H]1O)c1cnc[nH]1 (stereo partly drawn),3.71%,5.42%,1.63%,17.8%,8.29%,4.24%,56.5%,32.5%,1.68%,4.14%
C=CC[C@]1(O)CC[C@H]2[C@@H]3CCC4=CC(=O)CCC4=C3C=C[C@@]21C,1.35%,1.67%,-0.403%,1.01%,1.7%,1.91%,2.23%,1.08%,1.88%,2.31%
NCC(O)c1ccc(O)cc1 (stereo not drawn),-0.0577%,1.17%,0.265%,-0.182%,2.12%,-2.95%,22.2%,1.19%,-3.26%,-3%
C[C@]12CC[C@H]3[C@@H](CC[C@@]45O[C@@H]4C(O)=C(C#N)C[C@]35C)[C@@H]1CC[C@@H]2O,0.975%,-2.98%,3.34%,-0.94%,3.74%,0.2%,-3.23%,-0.766%,-0.488%,-1.34%
Cc1cccc(C)c1NC1=NCCCS1,-3.36%,-1.28%,-0.135%,-0.817%,-0.494%,0.819%,-4.34%,2.42%,-4.55%,0.0734%
Nc1nc(N)nc(NC2CC2)n1,0.786%,3.68%,1.03%,0.525%,0.614%,-0.225%,1.21%,1.07%,2.19%,0.454%
O=C(O[C@H]1C[N+]2(CCCOc3ccccc3)CCC1CC2)C(O)(c1cccs1)c1cccs1,-1.76%,-1.33%,-0.665%,-1.04%,-0.0721%,-0.623%,3.39%,-1.77%,-5.53%,0.0508%
C[C@]12CC[C@H](O)CC1=CC[C@@H]1[C@@H]2CC[C@]2(C)C(=O)CC[C@@H]12,2.61%,1.45%,2.22%,1.17%,3.44%,4%,3.63%,2.37%,3.47%,1.67%
OC(c1ccccc1)(c1ccccc1)C1CCNCC1,0.581%,-0.7%,-0.982%,-0.0248%,-0.475%,0.616%,-1.42%,-1.01%,0.144%,1.52%
NCC(CC(=O)O)c1ccc(Cl)cc1 (stereo not drawn),1.57%,-2.95%,2.49%,1.01%,0.323%,-0.203%,33.3%,2.9%,-4.01%,0.136%
CC(=O)O[C@H]1C[C@@H]2CC[C@@H]3[C@H](CC[C@@]4(C)[C@H]3C[C@H]([N+]3(C)CCCCC3)[C@@H]4OC(C)=O)[C@@]2(C)C[C@@H]1[N+]1(C)CCCCC1,-1.09%,0.743%,-0.188%,0.99%,-0.431%,1.2%,-0.41%,-0.385%,0.196%,–
O=c1[nH]c2ccccc2n1CCCN1CCC(n2c(=O)[nH]c3cc(Cl)ccc32)CC1,1.24%,-0.863%,0.225%,-0.635%,3.76%,1.12%,1.78%,-1.4%,-2.62%,-2.52%
CN1C2CC(O)CC1C1OC12 (stereo not drawn),-2.42%,-0.452%,-1.33%,0.803%,-1.67%,-0.472%,-2.89%,-1.37%,-0.226%,–
CCCN1C[C@H](CSC)C[C@@H]2c3cccc4[nH]cc(c34)C[C@H]21,-0.00648%,-1.76%,-0.373%,-0.427%,1.29%,2.2%,-2.99%,0.236%,0.348%,-3.14%
Cc1cc(O)ccc1Cl,-0.668%,0.714%,0.716%,-0.222%,0.78%,0.216%,-2.46%,-0.746%,0.283%,0.848%
CC[C@@]1(O)C(=O)OCc2c1cc1n(c2=O)Cc2cc3ccccc3nc2-1,11.8%,-1.33%,11.4%,14.7%,39.5%,13.4%,65.8%,46.6%,2.42%,2.77%
Cn1c(CCCC(=O)O)nc2cc(N(CCCl)CCCl)ccc21,3.01%,2.76%,2.34%,11.2%,4.99%,3.4%,48.6%,-0.00689%,1.43%,-0.487%

SMILES,growth inhibition [1],growth inhibition [2],growth inhibition [3],growth inhibition [4],growth inhibition [5],growth inhibition [6],growth inhibition [7],growth inhibition [8],growth inhibition [9],growth inhibition [10]
CCC(COC(=O)c1cc(OC)c(OC)c(OC)c1)(c1ccccc1)N(C)C (stereo not drawn),7.04%,-5.85%,26.9%,2.8%,7.48%,5.32%,52.1%,23.2%,-0.409%,-13.6%
C[N+](C)(C)CCCCCCCCCC[N+](C)(C)C,0.486%,-0.577%,1.7%,1.41%,3.26%,2.4%,1.52%,0.278%,4.87%,-1.36%
CCC1(c2ccc(N)cc2)CCC(=O)NC1=O (stereo not drawn),-0.867%,0.792%,0.848%,0.885%,1.68%,2.54%,-1.67%,-1.8%,0.634%,-0.67%
CN(C)C(=O)Oc1cccc([N+](C)(C)C)c1,-3.32%,0.574%,-0.239%,-1.38%,-0.512%,-1.84%,-0.376%,-1.46%,-1.83%,1.72%
C[N+]1(C)CCCC(OC(=O)C(O)(c2ccccc2)c2ccccc2)C1 (stereo not drawn),-0.577%,0.259%,-0.262%,0.527%,-0.329%,-1.01%,20.4%,-0.578%,-2.44%,-1.44%
Cc1cc(C(C#N)c2ccc(Cl)cc2)c(Cl)cc1NC(=O)c1cc(I)cc(I)c1O (stereo not drawn),-4.52%,-1.84%,-0.384%,-2.01%,-0.728%,-4.74%,4.96%,-0.00583%,-3.36%,3.29%
CCOC(=O)c1cncn1[C@H](C)c1ccccc1,1.12%,2.21%,2.54%,2.62%,1.86%,2.36%,3.19%,-0.15%,2.48%,0.0732%
CC(=O)OC1CN2CCC1CC2 (stereo not drawn),-0.533%,1.16%,0.391%,1.28%,1.15%,-1.32%,2.31%,-0.883%,1.26%,0.846%
CCCCCCCCCCCCCCCC[n+]1ccccc1,59.1%,58.4%,62.7%,52.2%,59.6%,35.8%,76.6%,55.8%,62.8%,72.8%
C#C[C@]1(O)CC[C@H]2[C@@H]3CCC4=CC(=O)CC[C@]4(C)[C@H]3CC[C@@]21C,0.66%,2.06%,2.92%,3.05%,1.6%,0.344%,5.86%,0.623%,2.6%,0.296%
CN(C)C(=O)Oc1ccc[n+](C)c1,0.471%,-1.26%,-0.161%,0.978%,0.907%,0.761%,-1.64%,0.973%,1.15%,-0.0947%
CN(C)[C@@H]1C(=O)C(C(N)=O)=C(O)[C@@]2(O)C(=O)C3=C(O)c4c(O)ccc(Cl)c4[C@@](C)(O)[C@H]3C[C@@H]12,3.18%,4.29%,3.71%,3.16%,4.59%,3.5%,2.92%,2.12%,3.1%,-1.15%
CC[C@@H](C(N)=O)N1CCCC1=O,1.34%,-1.57%,0.427%,-0.877%,-1.17%,-3.23%,-0.905%,-1.25%,-0.784%,0.999%
O=P1(N(CCCl)CCCl)NCCCO1 (stereo not drawn),-1.28%,-0.973%,-2.34%,-0.609%,-1.32%,-0.517%,-1.67%,-2.17%,-1.97%,-0.0596%
C[C@@H]1CC[C@H]2[C@@H](C)C(=O)O[C@@H]3O[C@@]4(C)CC[C@@H]1[C@]32OO4,3.47%,-0.962%,4.12%,4.81%,4.98%,4.39%,14.5%,12.8%,-4.44%,20.5%
CC(C)c1c(CN(C)C(C)Cc2ccccc2)n(C)n(-c2ccccc2)c1=O (stereo not drawn),2.25%,0.985%,2.59%,-0.334%,-0.152%,-0.564%,48.4%,1.4%,-1.33%,2.29%
O=C1CC[C@@]2(O)[C@H]3Cc4ccc(O)c5c4[C@@]2(CCN3CC2CC2)[C@H]1O5,1.67%,1.95%,2.36%,2.58%,3.26%,2.55%,3.56%,1.52%,3.67%,-0.861%
CN(C)[C@@H]1C(=O)C(C(N)=O)=C(O)[C@@]2(O)C(=O)C3=C(O)c4c(O)cccc4[C@@](C)(O)[C@H]3[C@H](O)[C@@H]12,0.568% and -1.27%,1.33% and -2.42%,0.754% and -1.23%,1.93% and -1.22%,2.88% and -0.945%,1.26% and -1.1%,0.393% and 0.992%,2.12% and -1.5%,-1.25% and -0.24%,1.12% and 0.41%
CC(C)NCC(O)c1ccccc1Cl (stereo not drawn),0.364%,-1.04%,-0.863%,-0.306%,2.3%,1.8%,-2.5%,0.901%,0.486%,-0.265%

# Reference: the supplement of paper PMC8253809
